# Compounds with a hit are over-represented: about 6.9% of the library has one in this group of screens.
# GRIN3A LBD mod – NR3A (human) ligand-binding domain modulation | NR3A LBD differential scanning fluorimetry, Tm shift; 0% = protein alone, 100% = glycine-bound protein | hit rate 2.5% among 340,000 | Tm shift relative to glycine control, % at 25 µM;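 active = melting temperature shift of at least 10% of the positive control shift, at one fixed dose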
# CSC inhib – blocks cancer stem cells; AID 2717; hit rate 1.1% among 300,000; cancer stem cell-like cells viability, luminescence; inhibition, % at 7.5 µM; in the data active = inhibition above about 75%; tested in HMLE shEcad cells
# Beta apoptosis – blocks beta cell apoptosis; hit rate 0.8% among 300,000; AID 435005; INS-1E cytokine-induced death, ATP luminescence, 48 h; percent of positive-control rescue, neutral wells zero; protection from apoptosis, % (no concentration beside the values);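 active = Every replicate reaches about 75%, or at least half do and their mean reaches it too, limit read from the data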;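 also: 0% = cytokine-treated negative control wells and 100% = positive control rescue; higher means more ATP so stronger rescue from cytokine killing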
# Mdm2-MdmX inh – disrupts the human Mdm2-MdmX interaction | hit rate 3% among 330,000 | SaOS-2 split-luciferase Mdm2/MdmX complementation, luminescence | inhibition, % at 8 µM | O15151+Q00987;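 active = inhibition of at least 50% at 8 µM in the primary screen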
# MPTP block – blocks calcium-induced mitochondrial swelling. isolated mouse mitochondria, Ca2+ swelling absorbance, 30 min. inhibition, % at 10 µM. hit rate 1.4% among 360,000;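 active = inhibition of 50% or more, scaled per plate between neutral and stimulator controls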;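 also: 0% = DMSO wells given calcium and 100% = 1 mM EGTA wells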
# SKKanGAS inh – SKKanGAS growth inhibition. S. pyogenes SKKanGAS, kanamycin growth, BacTiter-Glo, 6 h. inhibition, % at 7.5 µM. hit rate 1.3% among 300,000. AID 1662;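 active = mean replicate score, as percent of positive control median, at least 50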;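 also: strain carries kanamycin resistance gene driven by streptokinase promoter and grows in 40 µg/ml kanamycin; loss of luminescence reflects streptokinase promoter inhibition or plain growth inhibition; 0% = median of DMSO wells and 100% = positive control at its reference dose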
# * marks the source's active call; other numbers are inactive results; · = no result given.
SMILES,GRIN3A LBD mod,CSC inhib,Beta apoptosis,Mdm2-MdmX inh,MPTP block,SKKanGAS inh
O=C(Nc1nccs1)c1ccc(-c2ccc(Cl)cc2)o1,20*,22,4,-332,2,46
Cc1ccc2nc(C)c(C(=O)N/N=C/c3ccco3)cc2c1,11*,-13,-1,-17,1,8
Cc1cc(C)cc(NC(=O)CSc2nnnn2-c2cccnc2)c1,2,-4,-7,9,0,-1
CC[C@]1(c2ccccc2C)ON(c2ccccc2C(F)(F)F)C1=O,6,18,8,47,1,·
CC(=O)OCC1=C(C(=O)O)N2C(=O)C(NC(=O)COc3ccc(F)cc3)C2SC1 (configuration not stated),5,·,·,5,-4,·
CC(=O)NNC(=S)NC(=O)C(c1ccccc1)c1ccccc1,-2,3,16,26,-1,61*
Cc1ccc(NC(=O)CNc2cccc(S(=O)(=O)N3CCCCC3)c2)cc1F,-1,-6,-1,30,5,-5
Cc1onc(-c2ccccc2Cl)c1C(=O)OCC(=O)c1ccc2c(c1)OCCO2,12*,-3,-5,18,2,8
CC1(C(=O)OCC(=O)Nc2ccc(C(N)=O)cc2)CC1(Cl)Cl (configuration not stated),0,-10,-10,8,5,4
CN(CC(=O)Nc1ccc(F)cc1)C(=O)CN1C(=O)c2cccc([N+](=O)[O-])c2C1=O,1,1,4,2,0,·
O=C1Nc2cc(C(=O)NCCCN3CCCC3)ccc2S/C1=C/c1cccc(Cl)c1,·,·,·,·,-1,·
Cc1c(C(=O)N(CC(C)C)c2c(N)n(Cc3ccccc3)c(=O)[nH]c2=O)sc2nc3n(c(=O)c12)CCC3,0,-8,·,-22,0,-1
COc1ccccc1NS(=O)(=O)c1cc(NC(=O)c2sccc2C)ccc1N1CCOCC1,-4,0,33,19,4,3
COc1ccccc1NS(=O)(=O)c1cccc(NC(=O)c2nc3nc(C)cc(C)n3n2)c1,-1,-9,1,-10,2,0
COc1ccccc1C(=O)Nc1cccc2c1CCCC2,2,14,·,-5,0,2
CN(C)C(=O)c1ccc(NC(=O)COc2cccc3c2OC(C)(C)C3)cc1,0,·,·,11,1,·
COc1c(CC=C(C)C)cc(C2CC(=O)c3c(O)cc(O)cc3O2)c(CC=C(C)C)c1O (configuration not stated),22*,-3,0,30,·,109*
CCCN1C(=O)/C(=C/c2ccco2)SC1=Nc1ccc(OC)cc1,21*,-5,4,8,-2,-3
COc1ccc(C(=O)Nn2c(SCc3cccc([N+](=O)[O-])c3)nc3ccccc3c2=O)cc1,17*,7,3,15,0,3
COc1ccc(/C=N/NC(=O)c2ccc(Br)cc2)c(OC)c1,1,-8,-2,17,-2,-10
Cc1ccc2c(c1)N(CCC(=O)NCc1ccccn1)C(=O)CO2,42*,-5,-5,15,0,-2
O=C(c1ccc(C(F)(F)F)cc1)N1CCN(c2ccc(N3CCOCC3)nn2)CC1,1,29,-3,6,0,0
CCOC(=O)C1CCN(CC(O)COCc2ccccc2)CC1 (configuration not stated),14*,-4,-3,1,-1,8
O=C(c1ccccc1Cl)N1N=C(c2cccs2)CC1c1cccc(O)c1 (configuration not stated),2,9,-3,27,-3,2
Cn1c(SCc2ccc(Cl)cc2Cl)nc(C(F)(F)F)cc1=O,1,-8,-2,15,0,0
Cc1ccc(C)c(NC(=O)CN(C)C(=O)c2cccc(S(=O)(=O)N3CCN(Cc4ccccc4)CC3)c2)c1,17*,-16,36,19,2,3
CC(C)(C)c1ccc(/C=C2\Oc3cc(O)ccc3C2=O)cc1,17*,48,-16,1,34,-3
